The list is not random: actives were taken first. Their share in the collection is about 7.3%.
SMN2 splice enh = increases expression of the SMN2 splice variant; AID 1458; 210,000 compounds, 2.8% hits; Potency, µM (titrated, usually from 46.1 µM), actives largely listed as activators; HEK293 SMN2-luciferase splicing reporter, luminescence, 30-36 h; note: nearly all actives have a fitted effect of over 55% in size
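HEK293 cells carry an SMN2 minigene-luciferase reporter in which exon 7 inclusion puts luciferase in frame. Cells were seeded at 2000 cells/well, attached for 10-12 hours, then exposed to compounds for 30-36 hours at 37C before ONE-Glo luminescence.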
ELG1 genotoxic = induces genotoxicity in HEK293T cells with luciferase-tagged ELG1; 330,000 compounds, 1.3% hits; AID 504466; Potency, µM (highest dose often 46 µM), usual class: activators; HEK293T ELG1-luciferase reporter, luminescence, 16 h; note: nearly all actives have a fitted effect of over 60% in size
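Step 1: seed 2,000 HEK293T ELG1-luciferase cells per well. Step 2: add compound or DMSO, incubate 16 hr at 37 °C. Step 3: ONE-Glo, 30 min at room temperature, read luminescence.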
FLuc modulator = inhibits or activates purified firefly luciferase, miR-21 counter-screen; P08659; purified FLuc, Km substrates, luminescence inhibition; Potency, µM (top dose mostly 57.5 µM), most hits filed as inhibitors; 360,000 compounds, 6.9% hits; note: nearly all actives have a fitted effect of over 55% in size
Target sequence (P08659 whole entry, looked up): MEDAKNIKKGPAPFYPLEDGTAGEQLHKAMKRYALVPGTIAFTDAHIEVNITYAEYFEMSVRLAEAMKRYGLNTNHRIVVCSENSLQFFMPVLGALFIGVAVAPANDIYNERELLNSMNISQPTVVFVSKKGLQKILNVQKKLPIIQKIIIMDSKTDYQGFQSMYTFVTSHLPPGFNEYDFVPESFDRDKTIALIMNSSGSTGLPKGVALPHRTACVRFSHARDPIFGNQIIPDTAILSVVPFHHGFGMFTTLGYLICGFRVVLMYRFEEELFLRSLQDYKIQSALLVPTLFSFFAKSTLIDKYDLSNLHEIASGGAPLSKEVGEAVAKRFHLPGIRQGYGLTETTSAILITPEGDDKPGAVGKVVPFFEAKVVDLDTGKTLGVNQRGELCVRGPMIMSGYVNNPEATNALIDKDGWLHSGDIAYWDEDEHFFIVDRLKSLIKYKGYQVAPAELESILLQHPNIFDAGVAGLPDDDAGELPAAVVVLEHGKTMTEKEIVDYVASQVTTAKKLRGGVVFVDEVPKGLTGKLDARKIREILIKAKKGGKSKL
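Purified P. pyralis luciferase, 10 nM final, with Km-level 10 uM D-luciferin and 10 uM ATP in 50 mM Tris acetate pH 7.5, 10 mM Mg acetate, 0.01% Tween-20, 0.05% BSA; 6-point qHTS titration about 60 µM downward; luminescence read.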
Rab9 prom act = activates the Rab9 promoter | Huh7 Rab9 promoter-luciferase reporter, luminescence, 24 h | Potency, µM (top dose mostly 9.22 µM), most hits filed as activators | 320,000 compounds, 2.8% hits | AID 485297; note: nearly all actives have a fitted effect of over 60% in size
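Quantitative HTS format; Huh7 Rab9-luciferase reporter cells (1500/well) receive compound 2 h post-plating, incubate 24 h at 37 °C, then get luciferase reagent for 10 min before luminescence reading.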
NPC1 promoter act = activators of NPC1 promoter. Huh7 NPC1 promoter luciferase reporter, 24 h. Potency, µM (series often up to 9.22 µM), usual class: activators. 320,000 compounds, 2.4% hits. AID 485313; note: nearly all actives have a fitted effect of over 60% in size
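Huh7 reporter cells (NPC1 promoter driving luciferase) are dosed with compound for 24 h at 37 °C, 5% CO2; luciferase detection reagent is then added and luminescence measured after 10 min at ambient temperature.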
KinaseGlo FLuc = counter-screen: inhibitors of Kinase-Glo firefly luciferase. Q27757. Kinase-Glo luciferase, ATP luminescence, 8 min. Potency, µM (series often up to 38.3 µM), actives largely listed as inhibitors. 200,000 compounds, 0.28% hits. AID 1379; note: nearly all actives have a fitted effect of over 60% in size
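Light output from Kinase-Glo luciferase with luciferin and 10 uM ATP in 50 mM imidazole pH 7.2, KCl, MgCl2, Tween 20, BSA; compound pin-delivered, 8-min ambient incubation, then luminescence read.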
Numbers stand for hits; i = inactive; ? = inconclusive; nt = not tested or not shown; [ ] = remark or other dose. Calls come from the whole dose curve; as a rule, active = well fitted curve in the direction sought with a large enough effect; inconclusive = small, poorly fitted or top-dose-only effect, or another doubt; inactive = no such curve, though single readings can be large; an effect the other way counts as inactive or inconclusive.

SMILES	SMN2 splice enh	ELG1 genotoxic	FLuc modulator	Rab9 prom act	NPC1 promoter act	KinaseGlo FLuc
CC(C)(C)C(=O)Nc1ccc(-c2nc3ccc(NC(=O)C(C)(C)C)cc3[nH]2)cc1	?	nt	1.9µM	nt	nt	nt
Cc1ccc(C(=O)CCC2CCCC2=O)cc1 (stereo unspecified)	?	?	12µM	?	4µM	i
CCN(CCCNC(=O)CSc1cc(=O)n(CC)c2ccccc12)c1ccccc1	i	nt	i	nt	nt	nt
Cc1ccc(CONC(=O)c2ccc(Cl)cc2)cc1	nt	?	?	?	i	nt
COc1cccc(-n2c(C)cc(/C=C3/C(=N)N4C(=NC3=O)SN=C4S(C)(=O)=O)c2C)c1	i	i	5.4µM	i	i	i
CC(=O)c1cccc(NC(=O)c2ccc(NS(C)(=O)=O)cc2)c1	i	i	i	i	i	i
COc1ccc(CCC(=O)NCc2nc3cccnc3n2Cc2ccccc2)cc1	nt	nt	i	nt	nt	nt
O=C(Nc1nc(-c2ccccn2)cs1)C1CC1	?	i	?	?	?	i
COc1ccc(C(=O)/C=C(\N)C(F)(F)F)c(O)c1	i	i	10.7µM	i	i	i
COc1cc(OC)c2cc(C(=O)N/N=C/c3ccccc3O)[nH]c2c1	nt	?	i	i	i	nt
O=C1c2ccccc2C(=O)c2c1ccc(O)c2O	i	nt	nt	nt	nt	i
CCS(=O)(=O)Nc1cc(C(=O)O)ccc1C	i	i	i	i	i	i
CN1CCN(C(=O)c2cc(-c3cccc(Cl)c3)on2)CC1	nt	i	?	6.3µM	?	nt
O=C(O)c1cccc(NC(=O)c2ccc3c(c2)C(=O)N(c2cccc([N+](=O)[O-])c2)C3=O)c1	nt	i	3.8µM	i	i	nt
O=C(NNS(=O)(=O)c1ccc([N+](=O)[O-])cc1)C(=O)Nc1cccc(C(=O)O)c1	nt	i	17µM	i	i	nt
CCOc1ccc(C(=O)CSCCC(=O)O)cc1	i	i	6.01µM	i	i	i
CCOc1nc(C)ccc1-c1noc(-c2ccccc2OC)n1	i	i	24µM	i	i	i
Cc1ccc(C(=O)NC2=NCCS2)cc1Cl	nt	?	6.7µM	1.3µM	1.4µM	nt
COC(=O)c1c(C)[nH]c(C(=O)CSc2ccc(Cl)cc2)c1C	11µM	?	4.8µM	2.5µM	4µM	i
CCc1ccccc1OCC(=O)Nc1ccc(S(N)(=O)=O)cc1	35µM	i	i	i	i	i
Cc1cc(C)c(NC(=O)c2nc3ccccc3nc2N2CCCCC2)c(C)c1	nt	nt	i	nt	nt	nt
CCc1cc2c(=O)c(-c3cscn3)coc2cc1OC	12.6µM	?	1.69µM	2µM	3.55µM	i
c1ccc(OCc2nc(-c3ccccc3)no2)cc1	?	14.6µM	26.9µM	?	?	i
Cc1nnc(SCc2ccccc2Cl)c2cc3occc3n12	nt	nt	17µM	nt	nt	nt
COc1cc(SC)ccc1C(=O)NCCOc1ccc(F)cc1	14µM	21µM	5.4µM	?	?	i
SMILES	SMN2 splice enh	ELG1 genotoxic	FLuc modulator	Rab9 prom act	NPC1 promoter act	KinaseGlo FLuc
Cc1cc(-c2ccccc2)n2nc(-c3ccc(Cl)cc3)cc2n1	nt	nt	i	nt	nt	nt
C/C(=N\Nc1nc(C)cc(C)n1)c1ccc(N2CCOCC2)cc1	i	i	i	i	i	i
NCCC[C@@H](CC(=O)N[C@@H]1CCNC[C@H]1C(=O)N[C@H](CC(=O)N[C@@H](CCC(=O)O)CC(=O)O)Cc1ccccc1)NC(=O)C[C@H](CO)NC(=O)[C@@H]1CCCC[C@H]1N	i	nt	nt	nt	nt	i
CCN1CCN(c2ccc(NC(=O)c3cccc(OCc4ccccc4)c3)cc2)CC1	i	i	?	i	i	i
Cc1nc(-c2ccc(Cl)cc2)sc1C1(C)CC(c2cccnc2)=NO1 (stereo unspecified)	nt	?	17µM	?	?	nt
N#CC1=C(N)Oc2cc3c(cc2C1c1ccc(Cl)cc1)OCO3 (stereo unspecified)	25.1µM	i	i	i	i	i
CNc1ccccc1C(=O)OCC(=O)c1ccc(F)cc1	i	i	5.4µM	i	i	i
O=C1CCc2cc(NS(=O)(=O)c3ccccc3)cc3c2N1CC3	nt	4.1µM	i	i	i	nt
Cc1ccc(-c2noc(CN3C(C)CCCC3C)n2)cc1 (stereo unspecified)	i	20.6µM	?	i	i	i
CC(=O)c1ccc(NC(=S)NNC(=O)c2ccncc2)cc1	i	i	19µM	i	i	i
CCOc1cc(C#N)c(NC(=O)c2cccc(S(=O)(=O)N3CCOCC3)c2)cc1OCC	i	nt	i	nt	nt	nt
CCCOc1ccc(CNC(=O)Cc2cccs2)cc1	nt	?	19µM	?	?	nt
O=C1NC(c2ccc(Br)cc2)Nc2sc3c(c21)CCC3 (stereo unspecified)	i	i	?	?	?	i
COc1ccc(NC(=S)Nc2cc(-c3ccccc3)[nH]n2)cc1Cl	i	i	?	i	i	i
COc1cc(/C=C/C(=O)c2ccc3c(c2)OCO3)cc(Cl)c1O	nt	i	8.5µM	i	i	nt
O=C(c1cc(-c2ccccc2O)on1)N1CCCCC1	20µM	nt	8.49µM	nt	nt	nt
COc1ccc(/C=C/C(=O)Oc2cccc(/C=N/NC(=O)c3cccc(F)c3)c2)cc1	11.2µM	?	2.39µM	2.82µM	3.55µM	i
CNC(=O)c1cc(C(=O)c2ccc(C(F)(F)F)cc2)c[nH]1	nt	?	?	i	i	nt
O=C(Nc1ccccc1)Nc1cccn(Cc2c(F)cccc2Cl)c1=O	nt	i	11µM	?	i	i
Cc1ccc(-c2nc3cnccn3c2Nc2ccc3c(c2)OCO3)o1	i	i	i	i	i	i
COc1cc(OC)c(NC(=O)C(C)n2nc(-c3ccc(C)c(C)c3)ccc2=O)cc1Cl (stereo unspecified)	nt	nt	i	nt	nt	nt
O=C(N/N=C/c1ccncc1)c1cc(-c2ccc(Br)s2)[nH]n1	nt	i	15µM	i	i	nt
COc1ccc(/C=N\NC(=O)c2ccccc2)cc1COc1ccccc1	nt	i	i	i	i	nt
O=C(c1cnc(N2CCOCC2)c2ccccc12)N1CCN(c2ccc(F)cc2)CC1	nt	nt	i	nt	nt	nt
CCC(=O)N/N=C/c1ccc(-c2ccc([N+](=O)[O-])cc2)o1	nt	i	i	i	i	i
SMILES	SMN2 splice enh	ELG1 genotoxic	FLuc modulator	Rab9 prom act	NPC1 promoter act	KinaseGlo FLuc
Cc1ccccc1-c1nc(-c2ccc(Br)o2)no1	nt	?	3.4µM	2.2µM	1.8µM	nt
CCc1ccc(C2c3c(-c4cc(C)ccc4O)n[nH]c3C(=O)N2CCO)cc1 (stereo unspecified)	i	nt	i	nt	nt	nt
Cc1ccc(N/N=C(\C#N)C(=N)N2CCCCC2)cc1	nt	?	5.4µM	0.5µM	0.45µM	nt
O=C(CSc1nnc(NC(=O)Cc2ccccc2)s1)NCC1CCCO1 (stereo unspecified)	i	i	i	i	i	i
COC(=O)CC(NC(=O)c1ccc(C)cc1)c1ccc2c(c1)OCO2 (stereo unspecified)	i	i	i	i	i	i
C(=C(c1ccccc1)c1ccccc1)c1ccccn1	nt	i	i	i	i	nt
N#C/C(=C\c1ccc[nH]1)C(=O)NCC1CCCO1 (stereo unspecified)	nt	i	i	i	i	nt
Cc1nn(C(C)C(=O)N2CCCCC2)c(=O)c2c1sc1ccccc12 (stereo unspecified)	i	i	i	i	i	i
CCN(CC)S(=O)(=O)c1ccc2oc(Nc3ccccc3)nc2c1	nt	?	15µM	?	?	nt
O=C(Nc1ccccc1C(=O)O)c1ccc(NC(=O)C2CCCCC2)cc1	nt	i	9.5µM	i	i	nt
